This is part of a sample that, as a whole, favours compounds with a hit. Of some 83,000 tested, about 20% had one in any assay.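 48-hour exposure, single concentration, 96-well plates; percent growth endpoint where 0 means no net growth. Active: below 10.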 Unmarked numbers belong to inactive results. The source made the active and inactive calls.

Among the test systems are SK-MEL-2 melanoma; EKVX NSCLC; SN12C renal; UO-31 renal; TK-10 renal; ACHN renal; CAKI-1 renal; A498 renal; CCRF-CEM leukemia; MOLT-4 leukemia; SR leukemia; RPMI-8226 leukemia; OVCAR-8 ovarian; OVCAR-5 ovarian; OVCAR-4 ovarian; SK-OV-3 ovarian; IGROV1 ovarian; OVCAR-3 ovarian; HS 578T breast; NCI/ADR-RES ovarian.
What all share (experiment): NCI-60 one-dose screen, 48 h (100 = growth as untreated, 0 = no growth, -100 = all killed)
Holding throughout (conditions): 10 µM unless noted

Turning to `COc1cc(C2=Nc3c(N)nc(N)nc3NC(c3cccc(Nc4ccnc5cc(C(F)(F)F)ccc45)c3)C2)cc(OC)c1OC` (stereo not given), the growth is 88% with SK-MEL-2 melanoma; 66% in the experiment on EKVX NSCLC; 73% in the experiment on SN12C renal; 51.8% in the experiment with UO-31 renal; 108% in the experiment with TK-10 renal; 96.8% in the experiment with ACHN renal. In addition, the growth with CAKI-1 renal was 58.6%; with A498 renal, 79.8%; in the experiment on CCRF-CEM leukemia, 51.7%; with MOLT-4 leukemia, 19.2%; in the experiment on SR leukemia, 0.109% (active); in the experiment on RPMI-8226 leukemia it was 10.8%. The growth in the experiment with OVCAR-8 ovarian was 68.8%; in the experiment with OVCAR-5 ovarian it was 129%; in the experiment on OVCAR-4 ovarian it was 74.7%; in the experiment with SK-OV-3 ovarian, 88.1%; with IGROV1 ovarian, 65.6%; in the experiment on OVCAR-3 ovarian it was 83.5%. The growth in the experiment with HS 578T breast is 62.7%; in the experiment with NCI/ADR-RES ovarian, 95.3%.

As for `CCCCC1=C(Br)C(=O)c2ncccc2C1=O`, the growth in the experiment with SK-MEL-2 melanoma was 111%; in the experiment on EKVX NSCLC, 99.2%; in the experiment with SN12C renal, 92.7%; in the experiment on UO-31 renal, 87.6%; in the experiment on TK-10 renal, 109%; with ACHN renal it was 67.4%. Besides, the growth with CAKI-1 renal was 90%; in the experiment with A498 renal it was 99.5%; with CCRF-CEM leukemia, 8.13% (active); in the experiment on MOLT-4 leukemia it was 5.83% (active); in the experiment with SR leukemia, 30.8%; in the experiment on RPMI-8226 leukemia, 41.7%. The growth in the experiment on OVCAR-8 ovarian was 95.4%; in the experiment on OVCAR-5 ovarian, 112%; in the experiment with OVCAR-4 ovarian it was 88.2%; in the experiment on SK-OV-3 ovarian it was 90.2%; with IGROV1 ovarian, 102%; in the experiment on OVCAR-3 ovarian, 57.1%. Moreover, the results for the growth in the experiment with HS 578T breast and in the experiment with NCI/ADR-RES ovarian were 104% and 96.8%, respectively.

Consider `COc1ccc(N2C(=O)/C(=C/C(Cl)=C/c3ccc([N+](=O)[O-])cc3)SC2=S)cc1`, for which the growth in the experiment with SK-MEL-2 melanoma is 37.4%; with EKVX NSCLC it was -3.04% (active); with SN12C renal it was -3.33% (active); in the experiment on UO-31 renal, -97.7% (active); with TK-10 renal it was -26.7% (active); with ACHN renal, -68% (active). Besides, the growth in the experiment on CAKI-1 renal was 0.845% (active); in the experiment on A498 renal, 63.2%; in the experiment with CCRF-CEM leukemia, 0.216% (active); in the experiment on MOLT-4 leukemia, 2.36% (active); in the experiment on SR leukemia, -6.82% (active); in the experiment with RPMI-8226 leukemia, -9.98% (active). For the same compound, the growth in the experiment with OVCAR-8 ovarian is 6.6% (active); in the experiment on OVCAR-5 ovarian it was 10%; in the experiment on OVCAR-4 ovarian it was 10.4%; in the experiment on SK-OV-3 ovarian it was 40.8%; in the experiment with IGROV1 ovarian, -52.7% (active); with OVCAR-3 ovarian it was -57.6% (active). Besides, the figures for the growth with HS 578T breast and in the experiment with NCI/ADR-RES ovarian were 26.3% and 8.97% (active), respectively.

In the case of `Nc1nc(Nc2ccc([N+](=O)[O-])cc2O)nc(C(Cl)(Cl)Cl)n1`, the growth was 79% in the experiment with SK-MEL-2 melanoma; 106% with EKVX NSCLC; 80.6% with SN12C renal; 71.7% with UO-31 renal; 92.4% with TK-10 renal; 79.7% with ACHN renal. Besides, the growth in the experiment on CAKI-1 renal is 46.3%; in the experiment with A498 renal, 36.5%; with CCRF-CEM leukemia, 19.3%; in the experiment on MOLT-4 leukemia, 25.8%; in the experiment with SR leukemia, 7.45% (active); in the experiment on RPMI-8226 leukemia, 51.1%. Further, the growth in the experiment on OVCAR-8 ovarian is 81.6%; with OVCAR-5 ovarian, 105%; in the experiment on OVCAR-4 ovarian it was 55.2%; in the experiment on SK-OV-3 ovarian it was 95.4%; in the experiment on IGROV1 ovarian it was 88%; in the experiment with OVCAR-3 ovarian, 55%. Besides, the growth with HS 578T breast was 84.3%; with NCI/ADR-RES ovarian, 48%.

With `C=C1/C(=C\C=C2/CCC[C@]3(C)[C@@H]([C@H](C)CCCC(C)(C)O)CC[C@@H]23)C[C@@H](OC(=O)CBr)C[C@@H]1O`, the growth in the experiment on SK-MEL-2 melanoma was 99.7%; in the experiment with EKVX NSCLC it was 52.4%; with SN12C renal, 85.2%; in the experiment with UO-31 renal, -100% (active); in the experiment on TK-10 renal, 88.2%; with ACHN renal, -29.7% (active). The growth in the experiment with CAKI-1 renal was -30.4% (active); with A498 renal it was 86.2%; with CCRF-CEM leukemia, -50.7% (active); with MOLT-4 leukemia it was -52.6% (active); in the experiment on SR leukemia, -47.3% (active); with RPMI-8226 leukemia, -50.7% (active). For the same compound, the growth is 57.3% in the experiment on OVCAR-8 ovarian; 84.1% with OVCAR-5 ovarian; 62.7% in the experiment with OVCAR-4 ovarian; 108% in the experiment on SK-OV-3 ovarian; -65.5% (active) with IGROV1 ovarian; -20.1% (active) in the experiment on OVCAR-3 ovarian. Moreover, the growth in the experiment with HS 578T breast is 66.6%; with NCI/ADR-RES ovarian it was 81.2%.

For `COC(=O)CCc1c(/C=C2\N=C(c3ccc[nH]3)C=C2OC)[nH]c(C)c1C(=O)OCc1ccccc1`, the growth with SK-MEL-2 melanoma was -27.8% (active); with EKVX NSCLC it was 27.4%; in the experiment on SN12C renal it was 15.8%; with UO-31 renal it was -67.2% (active); in the experiment on TK-10 renal, 18.4%; in the experiment with ACHN renal it was 4.36% (active). In addition, the growth in the experiment with CAKI-1 renal was -3.87% (active); in the experiment with A498 renal it was 15.1%; in the experiment with CCRF-CEM leukemia, 1.47% (active); with MOLT-4 leukemia, 16.9%; in the experiment with SR leukemia, -17.8% (active); with RPMI-8226 leukemia, -32.5% (active). Also, the growth in the experiment with OVCAR-8 ovarian is 7.03% (active); in the experiment with OVCAR-5 ovarian, 34.1%; in the experiment with OVCAR-4 ovarian, 31.3%; in the experiment on SK-OV-3 ovarian, 21.5%; with IGROV1 ovarian, 21.7%; in the experiment on OVCAR-3 ovarian, -31.1% (active). The results for the growth with HS 578T breast and in the experiment on NCI/ADR-RES ovarian were -14.7% (active) and 9.4% (active), respectively.

In the case of `C#CCOC(=O)C(N)CSSCC(N)C(=O)O` (stereo not given), the growth is 89.2% in the experiment with SK-MEL-2 melanoma; 102% in the experiment on EKVX NSCLC; 105% in the experiment with SN12C renal; 83.5% in the experiment on UO-31 renal; 100% in the experiment with TK-10 renal; 91.7% in the experiment with ACHN renal. In addition, the growth with CAKI-1 renal was 90.7%; in the experiment on A498 renal, 116%; in the experiment on CCRF-CEM leukemia it was 99.4%; in the experiment with MOLT-4 leukemia, 102%; in the experiment with SR leukemia, 96.1%; in the experiment with RPMI-8226 leukemia, 103%. Further, the growth with OVCAR-8 ovarian was 111%; in the experiment with OVCAR-5 ovarian, 84.4%; in the experiment on OVCAR-4 ovarian it was 95.9%; in the experiment on SK-OV-3 ovarian it was 109%; in the experiment on IGROV1 ovarian it was 99.5%; with OVCAR-3 ovarian, 112%. For the same compound, the growth is 107% in the experiment with HS 578T breast and 101% with NCI/ADR-RES ovarian.

For `CNC1=C(Br)C(=O)c2c(C(=O)OC)c(C)nc(C)c2C1=O`, the growth in the experiment with SK-MEL-2 melanoma was 52.1%; in the experiment with EKVX NSCLC, 79.3%; in the experiment with SN12C renal, 45.4%; in the experiment with UO-31 renal, 77.4%; with TK-10 renal it was 132%; in the experiment with ACHN renal, 72%. Moreover, the growth is 68.2% in the experiment on CAKI-1 renal; 93.1% in the experiment on A498 renal; 77.3% in the experiment with CCRF-CEM leukemia; 79.8% in the experiment on MOLT-4 leukemia; 86.5% with SR leukemia; 75.8% in the experiment with RPMI-8226 leukemia. In addition, the growth in the experiment on OVCAR-8 ovarian was 38.7%; with OVCAR-5 ovarian, 97.3%; in the experiment with OVCAR-4 ovarian, 35.4%; with SK-OV-3 ovarian, 116%; in the experiment with IGROV1 ovarian, 67.6%; in the experiment on OVCAR-3 ovarian, 1.75% (active). The figures for the growth in the experiment on HS 578T breast and with NCI/ADR-RES ovarian were 72.4% and 74.7%, respectively.

These data come from PubChem BioAssay (NCI).
